Reference: PubChem BioAssay (NCI)
Several values for one entry are separate records, joined by “and”; a condition that tells them apart may be missing. Equal entries are not always repeated. Compounds without any hit were thinned out: in the full panel of roughly 83,000, 20% have a hit.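 Single-concentration screen, 48 h exposure, 96-well plates. Endpoint: percent growth. Below 10 = active.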 Activity calls are given as the source filed them.

What was measured:
Assay in all cases: NCI-60 one-dose screen, 48 h (100 = growth as untreated, 0 = no growth, -100 = all killed)
Conditions in all cases: 10 µM unless noted
[1] = system: SR leukemia
[2] = system: RPMI-8226 leukemia
[3] = system: OVCAR-8 ovarian
[4] = system: OVCAR-5 ovarian
[5] = system: OVCAR-4 ovarian
[6] = system: SK-OV-3 ovarian
[7] = system: IGROV1 ovarian
[8] = system: OVCAR-3 ovarian
[9] = system: HS 578T breast
[10] = system: NCI/ADR-RES ovarian

| SMILES | growth [1] | growth [2] | growth [3] | growth [4] | growth [5] | growth [6] | growth [7] | growth [8] | growth [9] | growth [10] |
| --- | --- | --- | --- | --- | --- | --- | --- | --- | --- | --- |
| Cc1ccc2c(c1)/C(=C/C(=O)c1cc3ccccc3oc1=O)C(=O)N2 | 6.51% (active) | 36.7% (inactive) | 54.9% (inactive) | 77.4% (inactive) | 53.9% (inactive) | 100% (inactive) | 102% (inactive) | -0.742% (active) | 78% (inactive) | 65.9% (inactive) |
| COc1ccccc1NC(=O)c1ccc(NC(=O)CCl)s1 | 2.06% (active) | -37.4% (active) | -61% (active) | 2.87% (active) | 65.2% (inactive) | -4.26% (active) | -63.9% (active) | 1.97% (active) | 18.3% (inactive) | 2.28% (active) |
| Fc1ccc(N2CC(Cn3c(C(F)(F)F)cc4c(Cl)ncnc43)C2)c(F)c1 | -60.9% (active) | 24.2% (inactive) | -87.6% (active) | 107% (inactive) | -27.1% (active) | 100% (inactive) | -95.7% (active) | -66.2% (active) | 55.1% (inactive) | 11.4% (inactive) |
| COc1ccc2[nH]c(=O)c(CSc3ccccc3Nc3nccc(-c4ccc5c(c4)OCO5)n3)cc2c1 | 67.3% (inactive) | 68.2% (inactive) | 79.2% (inactive) | 103% (inactive) | 61.1% (inactive) | 112% (inactive) | 87.4% (inactive) | 92.3% (inactive) | 89.4% (inactive) | 74.3% (inactive) |
| COc1ccc(-c2nc3ccccc3n2CC(=O)N=Nc2c(O)[nH]c3ccc(OC)cc23)cc1 | 0.469% (active) | 52% (inactive) | 6.22% (active) | 86.8% (inactive) | 50.8% (inactive) | 104% (inactive) | 45.7% (inactive) | 35.5% (inactive) | 30.3% (inactive) | 48% (inactive) |
| O=c1c(-c2nc(-c3ccccc3)c(-c3ccccc3)[nH]2)coc2ccc(F)cc12 | 63.5% (inactive) | 32.1% (inactive) | 82.6% (inactive) | 96.1% (inactive) | 47.3% (inactive) | 68.2% (inactive) | 62.8% (inactive) | 33.3% (inactive) | 71.6% (inactive) | 51.4% (inactive) |
| Nc1nnc(-c2cncc(Br)c2)c(-c2c[nH]c3ccc(Br)cc23)n1 | 54.3% (inactive) | 38.4% (inactive) | 60% (inactive) | 83% (inactive) | 42.9% (inactive) | 98.7% (inactive) | 52.3% (inactive) | 69.9% (inactive) | 55.3% (inactive) | 23.9% (inactive) |
| O=C(Nc1ccc(-c2ccc3c(c2)NC(=O)/C3=C\c2ccc[nH]2)cc1)Nc1ccc(Cl)c(Cl)c1 | 16% (inactive) | 41.1% (inactive) | 55.6% (inactive) | 67.9% (inactive) | 37.6% (inactive) | 94.7% (inactive) | 65.7% (inactive) | 12.9% (inactive) | 45.9% (inactive) | 51.4% (inactive) |
| C[C@@H](Nc1c(C#N)cnc2ccc(-c3cnc4[nH]ncc4c3)cc12)c1ccccc1 | -8.05% (active) | -1.82% (active) | 24.4% (inactive) | 15.2% (inactive) | 36.9% (inactive) | 19.5% (inactive) | -60.6% (active) | 3.49% (active) | -19.5% (active) | 17.7% (inactive) |
| CCOC(=O)c1ccc(NC(=S)NC(=O)c2cccc(NC(=O)c3ccc(C)cc3)c2)cc1 | 54.5% (inactive) | 62.4% (inactive) | 28.9% (inactive) | 77.3% (inactive) | 27.8% (inactive) | 73.5% (inactive) | 73.6% (inactive) | 61.4% (inactive) | 53.4% (inactive) | 65.9% (inactive) |
| COc1ccc(-c2cc(-c3cc(C(C)C)c(O)cc3C)nn2-c2ccc(S(N)(=O)=O)cc2)cc1 | 5.77% (active) | 16.5% (inactive) | 24.5% (inactive) | 65.8% (inactive) | 64% (inactive) | 60.5% (inactive) | 85.8% (inactive) | 8.38% (active) | 28.9% (inactive) | -17.2% (active) |
| O=c1[nH]c2ccccc2cc1COc1ccc(Nc2nccc(-c3ccc(Cl)cc3)n2)cc1 | 103% (inactive) | 108% (inactive) | 102% (inactive) | 106% (inactive) | 95.6% (inactive) | 94.5% (inactive) | 102% (inactive) | 138% (inactive) | 85.7% (inactive) | 101% (inactive) |
| CCc1ccccc1NC(=O)N/C(N)=N/c1nc2ccccc2s1 | 7.38% (active) | 15.7% (inactive) | -26.6% (active) | 0.307% (active) | 16.7% (inactive) | 7.32% (active) | 20% (inactive) | -30.2% (active) | 27.1% (inactive) | -30.4% (active) |
| CN(C)c1nc(NCCNS(=O)(=O)c2ccc(C3=Nc4c(N)nc(N)nc4NC(c4ccc(C(F)(F)F)cc4)C3)cc2)nc(N2CCOCC2)n1 (stereo not given) | 3.12% (active) | 34.8% (inactive) | 43.2% (inactive) | 78% (inactive) | 58% (inactive) | 55.8% (inactive) | 45.7% (inactive) | 58.2% (inactive) | 40.7% (inactive) | 91.8% (inactive) |
| CN(C)c1nc(NCCNS(=O)(=O)c2ccc(C3=Nc4c(N)nc(N)nc4NC(c4ccc(Cl)cc4)C3)cc2)nc(N2CCOCC2)n1 (stereo not given) | 31.9% (inactive) | 21.4% (inactive) | 64.3% (inactive) | 82.7% (inactive) | 66.9% (inactive) | 75.9% (inactive) | 45% (inactive) | 65.5% (inactive) | 45.2% (inactive) | 85.7% (inactive) |
| COc1ccc(-c2cc(-c3ccccc3)c(C#N)c(=O)[nH]2)cc1S(N)(=O)=O | 100% (inactive) | 100% (inactive) | 113% (inactive) | 99.3% (inactive) | 102% (inactive) | 99.4% (inactive) | 126% (inactive) | 109% (inactive) | 109% (inactive) | 105% (inactive) |
| COc1ccc2c(c1)c(-c1cc(N)n3nc(-c4c[nH]c5ccccc45)cc3n1)cn2C | 6.54% (active) | -9.07% (active) | -74.7% (active) | -69.7% (active) | -29.8% (active) | -55.6% (active) | -62.4% (active) | -71.1% (active) | -17.9% (active) | -43.3% (active) |
| Nc1cc(-c2c[nH]c3ccc(Cl)cc23)nc2cc(-c3c[nH]c4ccccc34)nn12 | 10.2% (inactive) | 0.472% (active) | -4.93% (active) | -50.4% (active) | 19.8% (inactive) | 5.29% (active) | 2.75% (active) | -52.7% (active) | -3.21% (active) | -3.2% (active) |
| O=C(CCl)Nc1ccc(C(=O)/C=C/c2cc3ccccc3nc2Cl)cc1 | -69.5% (active) and 25.5% (inactive) | -36.6% (active) and 40.5% (inactive) | 14.6% (inactive) and 48.6% (inactive) | -61.1% (active) and 55.9% (inactive) | -59.6% (active) and 54.7% (inactive) | 70.5% (inactive) and 66.7% (inactive) | -84.1% (active) and 39.2% (inactive) | -59.5% (active) and 42.4% (inactive) | 42.1% (inactive) and 53.7% (inactive) | -26.4% (active) and 4.54% (active) |
| O=C1c2cccc3c(N4CCN(Cc5ccccc5)CC4)ccc(c23)C(=O)N1c1cccc(-c2nn(-c3ccccc3)cc2-c2nc3ccccc3s2)c1 | 87.3% (inactive) | 103% (inactive) | 115% (inactive) | 107% (inactive) | 105% (inactive) | 102% (inactive) | 89.5% (inactive) | 102% (inactive) | 106% (inactive) | 104% (inactive) |
| COc1cc(/C=C/C(=O)c2cnn(-c3cc(=O)[nH]c4ccc(Cl)cc34)c2C)cc(OC)c1OC | -11.6% (active) | -31.7% (active) | -0.426% (active) | -52.3% (active) | 17.7% (inactive) | -6.03% (active) | -35.3% (active) | -61.7% (active) | 23.9% (inactive) | -20.3% (active) |
| O=C1NC(=S)/C(=C/c2cn(-c3ccccc3)nc2-c2ccccc2)S1 | 83.4% (inactive) | 5.49% (active) | 31.7% (inactive) | 47.9% (inactive) | 25.4% (inactive) | 35.5% (inactive) | 29.1% (inactive) | 36.7% (inactive) | 8.03% (active) | 18.6% (inactive) |
| Cc1ccc(O)cc1Nc1nc(SCCN2CCOCC2)nc2c1cnn2CC(Cl)c1ccc(Br)cc1 (stereo not given) | -29.4% (active) | 16.8% (inactive) | 20.7% (inactive) | 18.8% (inactive) | 32.3% (inactive) | 43.9% (inactive) | -1.66% (active) | 26.5% (inactive) | -25.8% (active) | 7.37% (active) |
